Source: PubChem BioAssay AID2149 (The Scripps Research Institute Molecular Screening Center, 2009)
Out of some 2,400 compounds screened, about 1,800 (75%) were called active.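 How the source made its calls: active means inhibition above the primary screen limit, the mean inhibition of all tested compounds plus 3 SD (cut at about 25% in these data); inactive means the rest.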 The set was probably picked from earlier hits. The list is a sample of the results.

tested on: tRNA 2'-phosphotransferase TPT1 [Candida albicans SC5314]; assay: tRNA 2'-phosphotransferase enzyme inhibition – biochemical, fluorescence polarization, triplicate, confirmation (AID 2149); details: recombinant caTPT1, fluorescence polarization, RNase T1 coupled; at 5 µM; stronger effect = higher value

Structure (SMILES)	inhibition
CN1C(=O)/C(=C\c2ccc(-c3ccccc3)o2)SC1=S	79.6% (active)
COC(=O)c1[nH]c2cccc(C)c2c1NC(=O)CN1CCCc2ccccc21	19% (inactive)
C=CCC1=C/C(=C\c2c(N)n3nc(CC(=O)N4CCOCC4)sc3nc2=O)C=C(OC)C1=O	104% (active)
CCOc1nnc(C)c2c(C)n(-c3cccc(Cl)c3)nc12	76.5% (active)
Cc1ccc(-c2nn(-c3ccccc3)cc2/C=C2\SC(=S)N(CCCCCC(=O)O)C2=O)o1	68.6% (active)
N#C/C(=C/c1ccc(N2CCCCC2)o1)C(=O)NCCc1c[nH]c2ccccc12	191% (active)
CCOC(=O)c1c(CC(C)C)csc1/N=C/C1=C(O)CCCC1=O	11.9% (inactive)
CCOc1ccc(-n2c(O)c(/C=N/c3ccnn3Cc3ccncc3)c3ccccc3c2=O)cc1	80.4% (active)
NC(=O)c1c(Nc2nc3c(F)cccc3s2)sc2c1CCCC2	92.7% (active)
C[n+]1ccc(/C=C/c2c[nH]c3ccccc23)cc1	56.5% (active)
O=C(CN1C(=O)c2ccccc2C1=O)NCc1ccc(C(=O)O)cc1	14.3% (inactive)
COc1ccccc1/C=N/Nc1nc(C)c(C(C)=O)s1	33.1% (active)
CN1/C(=c2/s/c(=C3/C(=O)N(c4ccccc4)NC3=Nc3ccccc3)n(C)c2=O)C(C)(C)c2ccccc21	81% (active)
O=C(NNc1c2ccccc2nc2ccccc12)c1cc2ccccc2cc1O	38.5% (active)
CC1CCN(C(=O)c2ccc3c(c2)NC(=O)CN3)CC1	39.9% (active)
N#CC1=C(N)Oc2c(sc3ccccc23)C1c1ccco1 (stereo not given)	78.6% (active)
Cc1ccc(C)c2[nH]c(=O)c(CCNC(=O)CC(C)C)cc12	3.97% (inactive)
CN(C)CCCn1c(N)c(C#N)c2nc(C#N)c(C#N)nc21	45.1% (active)
CSC1=N/C(=C\C=C\c2cccs2)C(=O)S1	52.8% (active)
Oc1ccc(/C=N/Nc2nc(-c3ccccc3F)nc3ccccc23)c(O)c1	29.1% (active)
CCOC(=O)/C(C#N)=C/c1ccc(N2CCN(Cc3ccccc3)CC2)cc1	81.9% (active)
CCOc1ccc2nc(/N=C/c3nc(-c4ccccc4)oc3O)sc2c1	58.6% (active)
Cc1c(CC(=O)N2CCN(C(=O)C3COc4ccccc4O3)CC2)c(=O)oc2c(O)c(O)ccc12 (stereo not given)	7.54% (inactive)
CS(=O)(=O)c1ccc2c(c1)SC1=NC(=O)/C(=C/c3ccco3)C(=N)N12	44.3% (active)
COc1ccc(N=C(C)c2sc3ccccc3c2O)cc1	70.2% (active)

Structure (SMILES)	inhibition
Cc1cc(/C=N/Nc2ccc([N+](=O)[O-])cn2)c(C)n1-c1cccc(C(=O)O)c1	54.5% (active)
Cc1ccc(CC2S/C(=C(/C#N)C(=O)N3CCOCC3)N(c3ccccc3)C2=O)cc1 (stereo not given)	9.14% (inactive)
CC[n+]1cc(C)ccc1/C=C/c1ccc(N(C)C)cc1	42.1% (active)
COc1cc(/C=C2/SC(=S)N(Cc3ccccc3)C2=O)cc(OC)c1O	98.5% (active)
Cc1ccc(Nc2ccccc2N)cc1	25.8% (active)
Cc1ccc(Nc2nc(Cl)c(C=O)s2)cc1	67.3% (active)
Nc1c(C(=O)c2cccs2)sc2nsc(SCCN3CCCCC3)c12	67.7% (active)
CCOc1cc(/C=C(\C#N)c2nc(-c3cccs3)c(NC(C)=O)s2)ccc1O	90.5% (active)
CCN(CC)c1ccc2cc(C(N)=O)/c(=N\NC(=O)c3ccncc3)oc2c1	139% (active)
O=C(O)C(c1ccccc1)N1C(=O)/C(=C\c2ccc(-c3cccc(Cl)c3)o2)SC1=S (stereo not given)	151% (active)
COc1cc2c(cc1O)[C@H](Cc1ccc(Oc3cc(C[C@@H]4NCCc5cc(OC)c(O)cc54)ccc3O)cc1)NCC2	33.8% (active)
Cc1c(-c2ccccc2)cn2c1-c1ccc(C)n1CC2	32.8% (active)
Cc1cccc(NC(=O)c2ccc(COc3ccccc3[N+](=O)[O-])o2)n1	7.02% (inactive)
CCOC(=O)C1=C(C)Nc2sc(C(=O)c3ccc(Br)cc3)c(N)c2C1c1ccc(C(=O)OC)cc1 (stereo not given)	29.3% (active)
Fc1ccc2nc(Nc3nc4c(s3)CCCC4)sc2c1	28.4% (active)
N#C/C(=C/c1ccc(N2CCOCC2)o1)C(=O)N1CCOCC1	184% (active)
COc1cc(/C=C(\C#N)c2nc3c(s2)CC(C)CC3)ccc1O (stereo not given)	130% (active)
Cc1ccc(N=C2NC(=O)/C(=C/C=C/c3ccco3)S2)cc1C	23.8% (inactive)
CC(=O)c1cc(NC(=O)c2ccccc2)c(=O)oc1/C=C/N(C)C	118% (active)
COc1ccc(C2=NN(C(=O)c3ccccc3C(=O)O)C(c3ccccc3O)C2)cc1 (stereo not given)	26.3% (active)
CC(C)(C)c1ccc(/C=C2\Oc3c(ccc(O)c3CN3CCN(CCO)CC3)C2=O)cc1	37.2% (active)
CCN(CC)c1ccc(/C=N/Nc2nc(C)cc(C)n2)c(O)c1	34% (active)
CCOc1ccc(/C=C2\SC(=S)N(NC(=O)c3ccncc3)C2=O)cc1OC	51.7% (active)
COc1cc(/C=C(\C#N)c2nc3ccccc3[nH]2)ccc1O	112% (active)
CC1=CC2=NC(=O)/C(=C/c3coc4ccccc4c3=O)C(=N)N2O1	34% (active)

Structure (SMILES)	inhibition
Cc1cc(C)c(/C=C2\C(=O)Nc3ccccc32)[nH]1	113% (active)
CCOC(=O)/C(C#N)=C/c1ccc(N2CCCCC2)cc1	126% (active)
Cc1cccn2c(=O)c(/C=C3\SC(=S)N(CC(C)C)C3=O)c(NCCCOC(C)C)nc12	119% (active)
O=C(C[n+]1cc(Br)cc2ccccc21)c1ccc(F)cc1	37.5% (active)
CCCCCCc1cc2cc(-c3nnc(-c4ccccc4)o3)c(=O)oc2cc1O	117% (active)
CN1C(=O)/C(=C/C=C2\SCCN2C)OC1=S	172% (active)
CC(C)c1ccc(Nc2nnc(SCC(=O)c3nnc(-c4ccccc4)o3)s2)cc1	21.4% (inactive)
COc1cc(/C=C2/C(=O)NN(c3cccc(Cl)c3)C2=O)cc(Br)c1O	153% (active)
COc1cc(N2CCCC2)c(OC)cc1/C=C(/C#N)c1cccc(Br)c1	68.1% (active)
Cc1cc(/C=C2/SC(=O)N(CC(=O)N3CCCC3)C2=O)ccc1N1CCOCC1	63.5% (active)
CCC(c1nnnn1Cc1ccco1)N(Cc1cc2cc(OC)ccc2[nH]c1=O)C1CCCCC1 (stereo not given)	13.7% (inactive)
Cc1cccc(COc2ccccc2/C=N/Nc2ccc([N+](=O)[O-])cc2)c1	90.6% (active)
O=C1Nc2cc(C(=O)N3CCN(c4ccc(F)cc4)CC3)ccc2NC1CSCc1cccc(F)c1 (stereo not given)	112% (active)
CCC(=C/c1sc2ccc3ccccc3c2[n+]1C)/C=C1\Sc2ccc3ccccc3c2N1C	84.5% (active)
CN(c1ccccc1)c1ccc(/C=c2\s/c(=C(/C#N)C(=O)C(C)(C)C)n(Cc3ccco3)c2=O)cc1	127% (active)
Cn1c2ccccc2c2cc(/C=C(\NC(=O)c3ccccc3)C(=O)NCC(=O)O)ccc21	80.3% (active)
N#C/C(=C(/O)COC(=O)COc1ccc(Cl)cc1)c1nc2ccccc2[nH]1	40.6% (active)
O=C(Cc1nc2ccccc2[nH]c1=O)c1ccc(Cl)cc1	57.8% (active)
Cn1cccc1/C=C1\SC(=S)N(NC(=O)c2ccc(Cl)cc2)C1=O	101% (active)
CC(=O)n1c(C=Nc2ccccc2)c(O)c2ccccc21	73.1% (active)
Cc1ccc(-n2c(C)cc(/C=N/Nc3ccc([N+](=O)[O-])cn3)c2C)c(C)c1	60.9% (active)
NNC(=O)c1oc2nc(-c3ccccc3)cc(-c3ccco3)c2c1N	31.5% (active)
Cc1cccc2cc3c(N)c(C(=O)N4CCCc5ccccc54)sc3nc12	51.9% (active)
O=C(N/N=C/c1sc(N2CCCCC2)nc1-c1cccs1)c1cccnc1	44.1% (active)
CCN(CC)C(=O)CSC(Nc1cccc(F)c1)=C(C#N)C#N	46.5% (active)

Structure (SMILES)	inhibition
CCN1/C(=C\c2ccc3ccccc3[n+]2CC)Sc2cc(C)ccc21	78.3% (active)
Cc1ccc(S(=O)(=O)N(C)c2nc3ccccc3n3c(C(C)C)nnc23)cc1	-0.34% (inactive)
CN1/C(=C\C=C2\N=C(c3ccc(F)cc3)OC2=O)C(C)(C)c2ccccc21	151% (active)
N#C/C(=C\c1ccc(N2CCOCC2)o1)C(=O)N1CCOCC1	170% (active)
Cc1cc(O)c(C(=O)/C=C/c2c(F)c(F)c(F)c(F)c2F)c(=O)o1	63.4% (active)
Nc1nonc1-n1nnc(C(=O)N/N=C/c2cc(Br)ccc2O)c1CSC1=NCCS1	37.7% (active)
O=C1NC(=O)C2C1C(c1ccc([N+](=O)[O-])cc1)=NN2Cc1ccccc1 (stereo not given)	33.2% (active)
Cc1ccc2cc(/C=N/Nc3ccc(C(=O)O)cc3)c(Cl)nc2c1	35.9% (active)
CCN1/C(=C/c2ccc3ccc(C)cc3[n+]2CC)Sc2ccccc21	44.2% (active)
CCOC(=O)c1c(NC(=S)Nc2ccccc2)sc2c1CCN(C)C2	42.8% (active)
Cc1ccc2[nH]c(=O)c(CN3CCCCC3)c(-c3ccccc3)c2c1	2.06% (inactive)
O=[N+]([O-])c1ccc(N/N=C/c2ccccc2)cc1	41.6% (active)
CCCOc1ccc(Cn2c(O)cc(=O)[nH]c2=O)cc1	22.1% (inactive)
Cc1sc2nc(COC(=O)C(NC(=O)c3ccc(Cl)cc3Cl)C(C)C)[nH]c(=O)c2c1C (stereo not given)	55.1% (active)
Cc1nc2ccccc2nc(=O)c1NNc1ccc([N+](=O)[O-])cc1	35.8% (active)
O=S(=O)(O)Oc1c[nH]c2ccccc12	35.9% (active)
Cc1ccc(CSCC2Nc3ccc(C(=O)N4CCN(c5ccc(F)cc5)CC4)cc3NC2=O)cc1 (stereo not given)	16.1% (inactive)
CN=c1scc(-c2cc(OC)ccc2OC)n1/N=C/c1c(C)[nH]c2ccccc12	22.2% (inactive)
Cn1ccc(=NC=C(C#N)C#N)c2ccccc21	25.4% (active)
CN(C)c1ccc(/C=C2\NC(=S)N(Cc3ccccc3)C2=O)cc1	160% (active)
O=C(/C=C/c1ccc(N2CCOCC2)cc1)c1ccccc1	84.6% (active)
CCn1c(/C=C/c2ccc([N+](=O)[O-])o2)nc2ccccc2c1=O	36.7% (active)
COc1ccc(Cc2nc(-c3ccccn3)no2)cc1OC	8.13% (inactive)
Cc1c(C(=O)OC(C)C)sc(NC(=O)c2cccnc2)c1C#N	26% (active)
O=C(Nc1ccc(S(=O)(=O)Nc2nccs2)cc1)c1cc(-c2ccncc2)nc2ccccc12	49.1% (active)
